Compound activity: PubChem BioAssay, several laboratories
Compounds with a hit are over-represented: about 2% of the library has one in this group of screens.
EP2 antag: EP2 receptor (human) inhibition; inhibition, % at 25 µM; hit rate 0.52% among 260,000; AID 1422; C6 glioma cells expressing human EP2, cAMP TR-FRET; cells stimulated with saturating PGE2;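 active means percent inhibition above 40 after rounding to a whole number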;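 further: rat C6 glioma host cells with rolipram phosphodiesterase inhibitor present; the protocol text gives 20 µM as final concentration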
CHT inh: inhibitors of human choline transporter CHT; B-score at 10 µM; Q9GZV3; AID 488975; CHT-expressing cells, membrane potential dye, choline response; stronger effect = lower value; hit rate 0.86% among 310,000;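 active means B-score over 3 SD under the library average, and starting fluorescence ratio not unusually high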;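 further: choline stimulus applied at its EC90 after an EC20 pre-addition; B-score computed on integrated fluorescence ratio after choline addition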
Target sequence (Q9GZV3 whole entry, looked up): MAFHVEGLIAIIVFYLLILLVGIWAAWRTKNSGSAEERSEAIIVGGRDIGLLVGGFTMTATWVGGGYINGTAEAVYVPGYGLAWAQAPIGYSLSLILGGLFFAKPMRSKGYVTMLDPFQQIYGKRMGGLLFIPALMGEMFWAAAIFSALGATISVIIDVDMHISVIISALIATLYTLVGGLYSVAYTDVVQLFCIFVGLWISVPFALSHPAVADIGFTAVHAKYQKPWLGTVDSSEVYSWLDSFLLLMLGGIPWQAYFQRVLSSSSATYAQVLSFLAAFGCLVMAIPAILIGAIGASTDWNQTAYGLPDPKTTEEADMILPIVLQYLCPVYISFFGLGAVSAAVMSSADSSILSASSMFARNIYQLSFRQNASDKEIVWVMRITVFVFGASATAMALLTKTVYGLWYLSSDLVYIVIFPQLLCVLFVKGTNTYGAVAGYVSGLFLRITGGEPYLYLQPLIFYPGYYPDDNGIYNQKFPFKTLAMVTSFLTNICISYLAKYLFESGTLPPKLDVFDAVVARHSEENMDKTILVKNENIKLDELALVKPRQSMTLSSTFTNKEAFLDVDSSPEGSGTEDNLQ
CHT PAM: allosterically activates the human high affinity choline transporter | Q9GZV3 | CHT-expressing cells, membrane potential dye, choline EC20; stronger effect = higher value; LV-AA mutant CHT in HEK293 cells | B-score at 10 µM | hit rate 0.49% among 310,000;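 active means initial fluorescence not abnormally high and integrated response B-score, plate-corrected, over 3 SD above library mean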
EP2 mod: modulators of human EP2 prostaglandin E2 receptor | hit rate 0.83% among 260,000 | induction, % at 25 µM | P43116 | EP2-expressing cells, cAMP HTRF FRET, PGE2 co-stimulation;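 active means compounds whose cAMP rise, as percent of the full-agonist control response, exceeds 60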;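 further: rat C6 glioma line stably carrying human EP2 under a CMV promoter; the protocol text gives 20 µM as final concentration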
CHT act confirm: confirmation of human choline transporter (CHT) activators; shares compounds with CHT PAM; CHT-expressing cells, membrane potential dye fluorescence (FDSS); % of choline EC20–EC90 response window; HEK293 expressing CHT LV-AA mutant; choline added at its EC20; activation, % at 10 µM; hit rate 91% among 2,500; AID 504833;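 active means primary screen active, with duplicate mean activation above negative control mean plus 3 SD, cut at about 11% in these data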
HEK293 MP dye: counter-screen for CHT activators: effect in parental HEK293 cells; shares compounds with CHT PAM; membrane potential dye fluorescence (FDSS); measured after EC20 choline addition; ratio readout change at 10 µM, hits read low; hit rate 62% among 2,500; AID 623908;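 active means duplicate-averaged ratio beyond 3 SD from buffer wells, up or down, though filed actives are nearly all decreases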
A number is an active result.

COc1ccc(/C=C/C(=O)NCCCc2ccccc2)cc1 was read as EP2 antag inactive, CHT inh inactive, CHT PAM 6.59, EP2 mod inactive, CHT act confirm 37.6 and HEK293 MP dye inactive.
`Fc1ccc(F)c(CN(CCCN2CCOCC2)Cc2ccncc2)c1` gave EP2 antag inactive and EP2 mod inactive.
Screening COC(=O)/C(=C\C(C)=C\c1cccs1)C(C)=O returned EP2 antag inactive and EP2 mod inactive.
COc1ccc(C2=NN(CCC(N)=O)C(=O)c3cc4sccc4n3C2)cc1 was read as EP2 mod inactive.
COc1cccc(C2(NC(=O)Cc3nonc3C)CCCC2)c1 was read as EP2 antag inactive and EP2 mod inactive.
COc1cccc(OCC(O)CN2CCN(CCN3C(=O)c4cccc5cccc(c45)C3=O)CC2)c1 (stereo unspecified) was read as EP2 antag inactive, CHT inh inactive, CHT PAM inactive and EP2 mod inactive.
Cc1nn2c(NCCCN(C)C)c3c(nc2c1-c1ccccc1)CCC3 was read as EP2 antag inactive, CHT inh inactive, CHT PAM 8.2, EP2 mod inactive, CHT act confirm 45 and HEK293 MP dye -57.
`CC(C)CC(c1nnnn1C(C)C)N1CCN(c2cccc(Cl)c2)CC1` (stereo unspecified) gave EP2 antag inactive, CHT inh inactive, CHT PAM inactive, EP2 mod inactive, CHT act confirm 26 and HEK293 MP dye inactive.
Screening CC(=O)Nc1ccc(S(=O)(=O)N2CCCC(c3ncncc3S(C)(=O)=O)C2)cc1 (stereo unspecified) returned EP2 mod inactive.
`CCOC(=O)N1CCc2c(sc(NC(=O)c3ccc(Cl)s3)c2C(N)=O)C1` gave EP2 antag inactive, CHT inh inactive, CHT PAM inactive and EP2 mod inactive.
Screening CN(Cc1ccc(F)cc1)C(=O)c1sccc1-c1ccccc1 returned CHT inh inactive, CHT PAM 6.7, CHT act confirm 37 and HEK293 MP dye inactive.
Screening CC(C)CC(c1nnnn1C(C)C)N1CCN(C(=O)c2ccco2)CC1 (stereo unspecified) returned CHT inh inactive and CHT PAM inactive.
For CC1C2C(c3ccccc3)N(C)C(=O)N(C)C2N(C)C(=O)N1C (stereo unspecified) the results were EP2 antag inactive, CHT inh inactive, CHT PAM inactive and EP2 mod inactive.
CCOC(=O)C1(CCOc2ccccc2)CCN(Cc2ccc(-n3cccn3)cc2)CC1 was read as EP2 antag inactive, CHT inh inactive, CHT PAM 6.3, EP2 mod inactive, CHT act confirm 27 and HEK293 MP dye inactive.
`Cc1cc(C)c(C)c(C2C(C#N)=C(N)OC3=C2C(=O)CCC3)c1C` (stereo unspecified) gave EP2 antag inactive and EP2 mod inactive.
For N#Cc1ccc(-c2cn(-c3ccccc3)c3[n+]2CCCS3)cc1 the results were EP2 antag inactive, CHT inh inactive, CHT PAM 10.5, EP2 mod inactive, CHT act confirm 62.2 and HEK293 MP dye -64.7.
`O=C(CSc1nnc(-c2ccc(F)cc2)o1)Nc1ccc2c(c1)OCCO2` gave EP2 antag inactive and EP2 mod inactive.
CCOC(=O)c1c(C)oc2ccc(O)c(CN3CCCCC3)c12 was read as EP2 antag inactive, CHT inh inactive, CHT PAM inactive and EP2 mod inactive.
For COc1cc(C(=O)NC(=S)Nc2ccc3oc(-c4ccc(C)cc4)nc3c2)cc(OC)c1OC the results were EP2 antag inactive and EP2 mod inactive.
`C=CCn1c(SC(C)C(=O)NCCC2=CCCCC2)nc2ccccc2c1=O` (stereo unspecified) gave EP2 antag inactive, CHT inh inactive, CHT PAM inactive, EP2 mod inactive, CHT act confirm 27.4 and HEK293 MP dye inactive.
CCc1cc2ccccc2nc1SCC(=O)Nc1ccc2c(c1)OCO2 was read as EP2 antag inactive and EP2 mod inactive.
For CCNc1nc(NCC)nc(SCCOC(=O)Nc2ccccc2)n1 the results were EP2 antag inactive, CHT inh inactive, CHT PAM inactive and EP2 mod inactive.
For COc1ccccc1CN(C)C(=O)C(c1ccccc1)c1ccccc1 the results were CHT inh inactive, CHT PAM 11, CHT act confirm 30 and HEK293 MP dye inactive.
Screening CCCNC(=S)N1CCC(C(=O)c2ccc(OC)cc2)CC1 returned EP2 antag inactive, CHT inh inactive, CHT PAM 6.74, EP2 mod inactive, CHT act confirm inactive and HEK293 MP dye inactive.
O=C(c1cc2c(s1)CCC2)N1CCc2c(nc[nH]c2=O)C1 was read as EP2 antag inactive and EP2 mod inactive.
For COc1ccc(/C=C/C(=O)NC(C)CCc2ccccc2)cc1 (stereo unspecified) the results were EP2 antag inactive, CHT inh inactive, CHT PAM inactive, EP2 mod inactive, CHT act confirm 34.9 and HEK293 MP dye inactive.
O=C(COc1ccc(Cl)cc1Cl)NNC(=S)NC(=O)c1ccco1 was read as EP2 antag inactive, CHT inh inactive, CHT PAM inactive and EP2 mod inactive.
`CN(C)CC1CCCCC1C1(O)c2ccccc2CSc2sccc21` (stereo unspecified) gave EP2 antag inactive, CHT inh inactive, CHT PAM inactive, EP2 mod inactive, CHT act confirm 13 and HEK293 MP dye inactive.
`Cc1cc(N2CCOCC2)nc2ccc(NC(=O)CCC(=O)N3CCCC(C)C3)cc12` (stereo unspecified) gave EP2 antag inactive, CHT inh inactive, CHT PAM inactive, EP2 mod inactive, CHT act confirm 41 and HEK293 MP dye -36.
`COC(=O)CCC(=O)Nc1sc2c(c1C#N)CCCC2` gave EP2 antag inactive, CHT inh inactive, CHT PAM 9.2, EP2 mod inactive, CHT act confirm 25 and HEK293 MP dye inactive.
Screening Cc1ccnc2nc(C(=O)Nc3ccc(S(=O)(=O)N4CCCC4)cc3)nn12 returned EP2 antag inactive, CHT inh inactive, CHT PAM 9.95, EP2 mod inactive, CHT act confirm 26.8 and HEK293 MP dye -20.8.
For COc1ccc2c(c1)c(C(=O)CN1CCCCC1)c(C)n2C the results were CHT inh inactive, CHT PAM inactive, CHT act confirm 43.9 and HEK293 MP dye -51.4.
`Cc1sc2c3ccsc3ccc2[n+]1C` gave EP2 antag inactive, CHT inh inactive, CHT PAM 10, EP2 mod inactive, CHT act confirm 66 and HEK293 MP dye inactive.
